PubChem BioAssay (Tox21)
Inconclusive results are not listed. Activity calls are given as the source filed them. Unless noted, calls follow the shape of the dose curve; as a rule, active = well fitted curve in the direction sought with a large enough effect in the repeat runs; inconclusive = weak or mixed curves; inactive = no such curve, though single readings can be large; an effect the other way counts as inactive or inconclusive.

Columns and labels:
[1] = qHTS assay to identify small molecule antagonists of the estrogen receptor alpha (ER-alpha) signaling pathway using the BG1 cell line in the presence of 0.1 nM 17-beta-estradiol - cell viability counter screen (AID 1259241); also: nearly all actives have a fitted effect of over 40% in size
Method in brief: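 In this screen, hormone-deprived VM7Luc4E2 cells were seeded at 4,000 per well, dosed with compound and 0.1 nM estradiol final, and incubated 22 hr at 37C and 5% CO2; fluorogenic live-cell protease signal reported viability.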

[2] = qHTS assay to identify small molecule HDAC inhibitors (AID 1259364); also: top concentration of the series differs between compounds; nearly all actives have a fitted effect of over 45% in size
Method in brief: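 Wild-type HCT-116 cells were plated overnight, exposed to compounds for 2 h at 37 °C, then given HDAC-Glo class I/II luminogenic reagent for 30 min at room temperature before luminescence was read.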

[3] = qHTS assay to identify small molecule HDAC inhibitors - cell viability counter screen (AID 1259365); also: series mostly up to about 92 µM; nearly all actives have a fitted effect of over 50% in size
Method in brief: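 Measured quantity is CellTiter-Glo luminescence from wild-type HCT-116 cells after compound incubation of 2hr at 37C, 5% CO2; reagent developed 30min at room temperature.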

[4] = qHTS assay to identify small molecule agonists of the sonic hedgehog signaling (Shh) pathway - cell viability counter screen (AID 1259366); also: nearly all actives have a fitted effect of over 50% in size
Method in brief: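 In quantitative high-throughput format, 3T3 Gli1-Luc cells were exposed to compounds for 24hr and multiplexed for viability using CellTiter-Fluor, incubated 1hr at 37C before the fluorescence read.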

[5] = qHTS assay to identify small molecule antagonists of the sonic hedgehog signaling (Shh) pathway - cell viability counter screen (AID 1259367); also: nearly all actives have a fitted effect of over 55% in size
Method in brief: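 Cells: 3T3 Gli1-Luc, 2,000/well, 4 hr pre-incubation. Compounds in DMSO, then conditioned medium. Incubation 24 hr, 37C, 5% CO2. CellTiter-Fluor at 23 hr, 1 hr, fluorescence.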

[6] = qHTS assay to identify small molecule agonists of the sonic hedgehog signaling (Shh) pathway (AID 1259368; calls by dose curve; also: series mostly up to about 92 µM; nearly all actives have a fitted effect of over 15% in size)
Method in brief: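 NIH/3T3-derived 3T3Gli1-Luc cells carrying a stably integrated Gli1 response element–firefly luciferase reporter were plated, left 4 hr at 37 C, then given compounds in DMSO for 24 hr. Luminescence was read 30 min after adding luciferase reagent.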

[7] = qHTS assay to identify small molecule antagonists of the sonic hedgehog signaling (Shh) pathway (AID 1259369; calls by dose curve; also: nearly all actives have a fitted effect of over 45% in size)
Method in brief: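 NIH/3T3-derived 3T3Gli1-Luc cells with stably integrated Gli1-Luc reporter were preincubated 4hr at 37 C, then given compounds in DMSO plus Shh conditioned medium and incubated 24hr. Firefly luciferase luminescence read after 30min reagent at room temperature.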

[8] = qHTS assay to identify small molecule agonists of the androgen receptor (AR) signaling pathway in the presence of an antagonist - cell viability counter screen (AID 1259379); also: nearly all actives have a fitted effect of over 25% in size; also: potency is read from the fitted curve at half-maximal effect
Method in brief: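 MDA-kb2 human breast carcinoma cells (stable MMTV-luciferase, AR/GR responsive) were seeded 3,000 cells/well, pre-incubated 5 hr at 37C without CO2, then given 3.0uM nilutamide and compounds at 15 concentrations for 16 hr. Viability was read by CellTiter-Fluor fluorescence.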

[9] = qHTS assay to identify small molecule agonists of the estrogen receptor beta (ER-beta) signaling pathway - cell viability counter screen (AID 1259380); also: nearly all actives have a fitted effect of over 30% in size
Method in brief: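 ER-beta-UAS-bla HEK293T cells in medium with 2% charcoal-stripped FBS were preincubated 6 hr at 37C, dosed with compound in DMSO for 16 hr, then after the bla read, CellTiter-Glo was added for 30 min at room temperature; luminescence recorded.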

[10] = qHTS assay to identify small molecule antagonists of the estrogen receptor beta (ER-beta) signaling pathway - cell viability counter screen (AID 1259382);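 also: HEK293T cells carrying ER-beta-UAS-bla reporter stimulated with estradiol; series mostly up to about 92 µM; nearly all actives have a fitted effect of over 55% in size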
Method in brief: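 ER-beta-UAS-bla HEK293T cells (2,000/well, 2% charcoal-stripped FBS) were pre-incubated 6 hr at 37C, then given compound plus 1nM final 17-beta-estradiol for 16 hr. Viability was read in the same wells by CellTiter-Glo luminescence after 30 min at room temperature.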

[11] = qHTS assay to identify small molecule phospholipidosis (PLD) inducers (AID 1259344; active = well fitted curve in the direction sought with a large enough effect; an effect the other way counts as inactive or inconclusive)
Method in brief: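 Phospholipidosis is scored by imaging LipidTOX-stained pits in HepG2 cells exposed to compound for 24 h at 37 C; pit counts and integrated intensities per well and per cell serve as outputs.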

[12] = biological target: Estrogen receptor beta (Homo sapiens) (UniProt Q92731); assay: qHTS assay to identify small molecule agonists of the estrogen receptor beta (ER-beta) signaling pathway (AID 1259377; active = well fitted activation curve with a large enough effect in the signal ratio in the repeat runs, not every such curve was filed as active; the % refers to the signal ratio)
Estrogen receptor beta (Homo sapiens), sequence (Q92731 whole entry, looked up): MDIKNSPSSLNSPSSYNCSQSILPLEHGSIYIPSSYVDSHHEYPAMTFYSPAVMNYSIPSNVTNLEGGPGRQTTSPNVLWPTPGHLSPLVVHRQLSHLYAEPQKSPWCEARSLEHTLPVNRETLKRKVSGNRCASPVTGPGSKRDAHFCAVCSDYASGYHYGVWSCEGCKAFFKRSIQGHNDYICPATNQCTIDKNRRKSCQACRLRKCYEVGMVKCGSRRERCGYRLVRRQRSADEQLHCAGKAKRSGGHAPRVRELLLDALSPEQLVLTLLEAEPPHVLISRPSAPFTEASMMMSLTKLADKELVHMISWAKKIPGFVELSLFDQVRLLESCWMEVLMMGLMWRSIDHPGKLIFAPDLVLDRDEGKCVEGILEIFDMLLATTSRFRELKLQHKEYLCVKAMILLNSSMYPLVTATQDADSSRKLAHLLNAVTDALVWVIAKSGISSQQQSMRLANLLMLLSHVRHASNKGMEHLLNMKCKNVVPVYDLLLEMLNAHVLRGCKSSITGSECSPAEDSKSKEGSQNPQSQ
Method in brief: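 Reporter cells (HEK293T, ER-beta-UAS-bla) receive compounds or DMSO after a 6 hr pre-incubation. They then incubate 16 hr at 37C/5% CO2, and fluorescence from LiveBLAzer B/G substrate is measured after 2 hours at room temperature.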

[13] = biological target: Estrogen receptor beta (Homo sapiens) (UniProt Q92731); assay: qHTS assay to identify small molecule antagonists of the estrogen receptor beta (ER-beta) signaling pathway (AID 1259378; active = well fitted inhibition curve with a large enough effect in the signal ratio in the repeat runs, not every such curve was filed as active; the % refers to the signal ratio)
Method in brief: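 Antagonist mode: compounds added to beta-lactamase reporter HEK293T ER-beta-UAS cells stimulated with E2 (1nM final), 16 hr at 37C. LiveBLAzer B/G FRET substrate, 2 hours room temperature, fluorescence read-out.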

[14] = biological target: Estrogen receptor (Homo sapiens) (UniProt P03372); assay: qHTS assay to identify small molecule agonists of the estrogen receptor alpha (ER-alpha) signaling pathway in the presence of an antagonist (AID 1259383; calls by dose curve; also: top concentration of the series differs between compounds; nearly all actives have a fitted effect of over 15% in size)
Estrogen receptor (Homo sapiens), sequence (P03372 whole entry, looked up): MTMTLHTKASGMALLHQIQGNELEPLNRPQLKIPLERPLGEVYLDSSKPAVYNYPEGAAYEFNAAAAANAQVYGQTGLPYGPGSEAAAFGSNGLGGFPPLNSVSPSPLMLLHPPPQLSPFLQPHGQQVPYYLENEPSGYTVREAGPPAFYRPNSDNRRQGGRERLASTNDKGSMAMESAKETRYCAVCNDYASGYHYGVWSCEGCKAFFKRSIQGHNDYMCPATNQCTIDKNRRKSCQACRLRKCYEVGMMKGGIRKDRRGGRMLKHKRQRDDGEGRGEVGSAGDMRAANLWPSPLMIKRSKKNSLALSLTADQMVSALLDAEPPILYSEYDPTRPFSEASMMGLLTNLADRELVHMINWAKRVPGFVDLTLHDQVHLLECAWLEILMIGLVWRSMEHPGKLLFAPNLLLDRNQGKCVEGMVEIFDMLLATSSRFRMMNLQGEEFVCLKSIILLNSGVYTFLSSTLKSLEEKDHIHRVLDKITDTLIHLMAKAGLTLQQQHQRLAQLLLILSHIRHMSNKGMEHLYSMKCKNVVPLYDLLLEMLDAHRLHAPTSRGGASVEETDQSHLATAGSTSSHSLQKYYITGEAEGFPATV
Method in brief: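 VM7Luc4E2 cells (endogenous full-length ER-alpha, 4×ERE-luciferase) were precultured 5 days in phenol red-free medium with 10% charcoal-stripped FBS, given 10.0nM ICI-182,780 (final), then treated with compounds at 15 concentrations for 22hr at 37C; luminescence read with ONE-Glo.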

[15] = qHTS assay to identify small molecule agonists or antagonists of the thyroid stimulating hormone receptor (TSHR) signaling pathway - wild type cell line counter screen (AID 1259384; calls by dose curve)
Method in brief: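 Counter screen in untransfected Hek293: compounds (15-point titration, triplicate) plus phosphodiesterase inhibitor Ro20-1724 added after 18 h plating; 30 min RT. Intracellular cAMP via competitive d2/cryptate immunoassay, 1 h incubation.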

[16] = biological target: Thyrotropin receptor (Homo sapiens) (UniProt P16473); assay: qHTS assay to identify small molecule antagonists of the thyroid stimulating hormone receptor (TSHR) signaling pathway (AID 1259385; calls by dose curve; also: nearly all actives have a fitted effect of over 20% in size)
Thyrotropin receptor (Homo sapiens), sequence (P16473 whole entry, looked up): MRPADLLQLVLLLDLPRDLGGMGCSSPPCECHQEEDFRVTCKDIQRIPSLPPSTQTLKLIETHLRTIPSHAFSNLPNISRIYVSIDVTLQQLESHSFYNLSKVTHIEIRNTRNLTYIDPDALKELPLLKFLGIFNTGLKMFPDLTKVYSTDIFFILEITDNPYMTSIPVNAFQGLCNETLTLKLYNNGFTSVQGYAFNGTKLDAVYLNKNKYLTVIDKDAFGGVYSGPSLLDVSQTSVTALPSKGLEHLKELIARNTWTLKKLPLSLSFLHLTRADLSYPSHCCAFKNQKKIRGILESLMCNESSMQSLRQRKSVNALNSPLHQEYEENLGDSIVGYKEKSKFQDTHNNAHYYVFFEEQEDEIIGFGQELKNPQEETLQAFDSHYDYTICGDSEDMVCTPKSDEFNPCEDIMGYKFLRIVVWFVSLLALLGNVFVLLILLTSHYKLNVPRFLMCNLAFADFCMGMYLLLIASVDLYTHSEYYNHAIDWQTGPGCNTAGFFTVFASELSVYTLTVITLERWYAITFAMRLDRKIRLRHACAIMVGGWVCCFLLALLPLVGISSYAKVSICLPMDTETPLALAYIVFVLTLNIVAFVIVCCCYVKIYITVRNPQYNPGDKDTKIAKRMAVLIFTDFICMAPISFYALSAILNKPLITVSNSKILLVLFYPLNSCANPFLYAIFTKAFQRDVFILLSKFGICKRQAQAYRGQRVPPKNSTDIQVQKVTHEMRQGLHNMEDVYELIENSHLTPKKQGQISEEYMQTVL
Method in brief: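 Antagonist mode: compound-treated TSHR-expressing HEK293 cells were stimulated with 1.5 ng/mL TSH (final) in presence of Ro20-1724 for 30 min at RT. HTRF cAMP detection after 1 h; each compound tested at 15 concentrations, triplicate.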

[17] = biological target: Estrogen receptor (Homo sapiens) (UniProt P03372); assay: qHTS assay to identify small molecule antagonists of the estrogen receptor alpha (ER-alpha) signaling pathway using the BG1 cell line in the presence of 0.1 nM 17-beta-estradiol (AID 1259244); also: nearly all actives have a fitted effect of over 50% in size
Method in brief: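 VM7Luc4E2 cells (endogenous full-length ER-alpha, stable 4xERE-luciferase) were grown 5 days in phenol red-free medium with charcoal-stripped FBS, then exposed 22 h at 37C to compounds plus 0.1 nM (final) 17beta-estradiol; ONE-Glo luminescence read-out.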

[18] = qHTS assay to identify small molecule antagonists of the androgen receptor (AR) signaling pathway using the MDA cell line in the presence of 0.5 nM R1881 - cell viability counter screen (AID 1259242); also: nearly all actives have a fitted effect of over 45% in size
Method in brief: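 MDA-kb2 cells (human breast carcinoma, stably carrying MMTV-luciferase reporter) were exposed to compounds with 0.5 nM R1881 (final) for 16 hr at 37C, 0% CO2; viability then read as live-cell protease fluorescence (CellTiter-Fluor, 30 min) in the same wells.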
% is scaled to controls: 0 for no effect and ±100 for the full control effect.

COc1cc2c(cc1OC)-c1cc3ccc(OC)c(OC)c3c[n+]1CC2
inactive: outcome [1] | Potency [2] | outcome [3] | Potency [4] | Potency [5] | outcome [6] | Potency [7] | Potency [9] | outcome [10]
active: Potency [8] 49 µM

[O-][n+]1cccc(CO)c1
inactive: outcome [1] | outcome [11] | Potency [2] | outcome [3] | Potency [4] | Potency [5] | outcome [6] | Potency [7] | Potency [12] | Potency [13] | Potency [8] | Potency [9] | outcome [10] | outcome [14] | outcome [15] | outcome [16]

CC(C)=CCC/C(C)=C/C#N
inactive: outcome [1] | Potency [2] | outcome [3] | Potency [4] | Potency [5] | outcome [6] | Potency [8] | outcome [10] | outcome [14] | outcome [15] | outcome [16]

Nc1ccncc1N
inactive: outcome [1] | outcome [11] | Potency [2] | outcome [3] | Potency [4] | Potency [5] | outcome [6] | Potency [7] | Potency [12] | Potency [13] | Potency [8] | Potency [9] | outcome [10] | outcome [15]

C[C@H]1C[C@H]2[C@@H]3CCC4=CC(=O)C=C[C@]4(C)[C@H]3C(=O)C[C@]2(C)[C@@]1(O)C(=O)CO
inactive: outcome [1] | outcome [17] | PLD induction [11] 2.13% [at 7.66 µM] | Potency [2] | outcome [3] | Potency [4] | Potency [5] | outcome [6] | Potency [7] | Potency [8] | Potency [9] | outcome [14] | outcome [15] | outcome [16]

c1coc(CNc2ncnc3nc[nH]c23)c1
inactive: outcome [1] | outcome [18] | outcome [3] | Potency [4] | Potency [5] | outcome [6] | Potency [8] | Potency [9] | outcome [14] | outcome [15] | outcome [16]

CN1[C@@H]2CC[C@H]1CC(OC(=O)C(O)c1ccccc1)C2 (some centres undefined)
inactive: outcome [1] | outcome [17] | outcome [11] | Potency [2] | outcome [3] | Potency [4] | Potency [5] | outcome [6] | Potency [7] | Potency [8] | Potency [9] | outcome [10] | outcome [14] | outcome [15] | outcome [16]

CC(C)(N)C#N
inactive: outcome [1] | outcome [17] | Potency [2] | outcome [3] | Potency [4] | Potency [5] | outcome [6] | Potency [7] | Potency [12] | Potency [13] | Potency [8] | Potency [9] | outcome [10] | outcome [14] | outcome [15] | outcome [16]

CC(=O)Nc1ccc(OCC(O)CNC(C)C)cc1 (centres undefined)
inactive: outcome [1] | outcome [11] | Potency [2] | outcome [3] | Potency [4] | Potency [5] | outcome [6] | Potency [7] | Potency [12] | Potency [13] | Potency [8] | Potency [9] | outcome [10] | outcome [15] | outcome [16]

CC[N+](CC)(CC(=O)Nc1c(C)cccc1C)Cc1ccccc1 (tested in a mixture with another compound)
inactive: outcome [1] | Potency [2] | outcome [3] | Potency [4] | Potency [5] | outcome [6] | Potency [7] | Potency [8] | Potency [9] | outcome [10] | outcome [15] | outcome [16]
